An excerpt weighted towards active compounds, which were near 1.5% of everything screened.
FEN1 inh: blocks human flap endonuclease 1; P39748; Recombinant FEN1 flap cleavage, fluorescence, 15 min; Potency, µM (top dose mostly 114 µM), for inactives: top-dose activity change, negative = inhibition, usual class: inhibitors; hit rate 0.35% among 390,000; note: potency is the fitted concentration of half-maximal effect; nearly all actives have a fitted effect of over 65% in size
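FEN1 at 10 nM preincubated with compounds 15 min at room temperature, then flap DNA substrate added at 50 nM final. Signal read at 0 and 15 min; concentration-response fitted with four-parameter Hill equation.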
RECQ1 helicase: RECQ1 (human) helicase inhibition; Potency, µM (titrated, usually from 57.3 µM), without a hit: top-dose activity, negative = inhibition, usual class: inhibitors; hit rate 0.54% among 240,000; RECQ1 DNA unwinding, red fluorescence kinetic read;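 note: potency is the fitted concentration of half-maximal effect; plate controls were vehicle for no effect and no enzyme for full effect; nearly all actives have a fitted effect of over 30% in size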
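RECQ1T1 50 nM; forked duplex (20 bp + 30-nt ss tails) 200 nM, ATP 2 mM final; pH 8.0, 2 mM MgCl2, 2.5 ug/ml poly(dI-dC); 15 min compound preincubation; discontinuous kinetic read over 2 h at RT.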
WRN inhibitor: blocks human WRN helicase; WRN helicase unwinding, fluorescent forked duplex, kinetic; Potency, µM (highest dose often 114 µM), for the others: at the top dose activity change, negative = inhibition, actives largely listed as inhibitors; hit rate 0.46% among 360,000; note: potency is the fitted concentration of half-maximal effect; nearly all actives have a fitted effect of over 55% in size
Target sequence (Q14191 whole entry, looked up): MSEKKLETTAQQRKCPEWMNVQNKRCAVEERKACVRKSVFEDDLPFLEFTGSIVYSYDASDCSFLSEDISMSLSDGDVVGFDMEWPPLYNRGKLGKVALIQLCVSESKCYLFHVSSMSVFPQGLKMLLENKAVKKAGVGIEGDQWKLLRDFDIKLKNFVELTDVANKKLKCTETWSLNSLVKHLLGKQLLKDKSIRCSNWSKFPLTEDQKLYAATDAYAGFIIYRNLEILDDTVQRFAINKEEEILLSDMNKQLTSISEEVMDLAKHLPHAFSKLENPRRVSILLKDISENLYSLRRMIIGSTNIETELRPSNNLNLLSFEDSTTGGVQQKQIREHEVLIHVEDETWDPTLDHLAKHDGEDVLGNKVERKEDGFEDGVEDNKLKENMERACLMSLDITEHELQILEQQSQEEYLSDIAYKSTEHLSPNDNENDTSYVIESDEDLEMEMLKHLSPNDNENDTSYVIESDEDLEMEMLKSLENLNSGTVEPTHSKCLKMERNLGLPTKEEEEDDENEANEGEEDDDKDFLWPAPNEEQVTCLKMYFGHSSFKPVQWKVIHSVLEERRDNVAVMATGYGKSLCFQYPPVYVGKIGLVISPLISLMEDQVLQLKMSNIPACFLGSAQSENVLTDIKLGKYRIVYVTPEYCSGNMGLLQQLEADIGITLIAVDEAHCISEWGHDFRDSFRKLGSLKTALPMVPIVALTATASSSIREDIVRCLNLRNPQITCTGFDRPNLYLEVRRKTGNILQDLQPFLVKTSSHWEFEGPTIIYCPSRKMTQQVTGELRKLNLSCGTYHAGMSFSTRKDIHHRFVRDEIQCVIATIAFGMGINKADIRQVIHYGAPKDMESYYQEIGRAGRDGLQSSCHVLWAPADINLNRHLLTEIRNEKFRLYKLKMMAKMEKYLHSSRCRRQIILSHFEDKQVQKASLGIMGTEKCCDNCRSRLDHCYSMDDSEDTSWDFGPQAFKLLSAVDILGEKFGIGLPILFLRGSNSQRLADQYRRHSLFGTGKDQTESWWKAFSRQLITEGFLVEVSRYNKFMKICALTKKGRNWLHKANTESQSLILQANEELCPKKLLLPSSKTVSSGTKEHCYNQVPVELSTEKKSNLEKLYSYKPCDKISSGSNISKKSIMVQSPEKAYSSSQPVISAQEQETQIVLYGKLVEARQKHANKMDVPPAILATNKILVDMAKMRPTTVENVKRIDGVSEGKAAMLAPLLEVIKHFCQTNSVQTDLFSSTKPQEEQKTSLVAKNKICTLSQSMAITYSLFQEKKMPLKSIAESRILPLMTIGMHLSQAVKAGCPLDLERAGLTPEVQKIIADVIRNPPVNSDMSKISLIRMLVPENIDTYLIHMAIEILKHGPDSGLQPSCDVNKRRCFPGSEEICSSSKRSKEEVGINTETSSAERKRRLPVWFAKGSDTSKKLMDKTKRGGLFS
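Kinetic fluorescence helicase assay: unwinding of a quenched forked DNA duplex (100 nM final) with 2 mM ATP final raises red fluorescence (525/598 nm). Compounds sat 15 min at room temperature with 20 nM WRN beforehand.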
PI5P4Ka inh: blocks human PI5P4K alpha kinase activity. P48426. PI5P4Kalpha enzyme, ADP-Glo luminescence, 60 min; stronger effect = lower value. max response, %. hit rate 1.2% among 330,000; active = max response of -50% or lower; inconclusive = between -30% and -50%; inactive = -30% or higher; note: value at the top dose of about 77 µM
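Controls without substrate or without enzyme flank wells where PI5P4Kalpha converts substrate using 5 microM ATP (final). Incubation lasts 60 minutes at room temperature; ADP formed is read by ADP-Glo luminescence.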
BLM helicase inh: Bloom syndrome helicase (human) inhibition | hit rate 0.2% among 350,000 | AID 2528 | P54132 | Potency, µM (series often up to 56.1 µM), for inactives: at the top dose activity change, negative = inhibition, actives largely listed as inhibitors | recombinant BLM DNA unwinding, fluorescence dequenching;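 note: potency is the fitted concentration of half-maximal effect; plate controls were vehicle for no effect and no enzyme for full effect; nearly all actives have a fitted effect of over 35% in size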
APE1 inh-1: inhibitors of human APE1 endonuclease; Potency, µM (series often up to 65.8 µM), inactives show at the highest dose activity change, negative = inhibition, most hits filed as inhibitors; hit rate 0.35% among 350,000; recombinant APE1, TAMRA/BHQ-2 abasic DNA cleavage fluorescence; AID 2517;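 note: potency is the fitted concentration of half-maximal effect; plate controls were vehicle for no effect and reference inhibitor for full effect; nearly all actives have a fitted effect of over 55% in size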
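Incision of a quenched TAMRA/BHQ-2 THF abasic-site duplex (50 nM) by 0.75 nM APE1, after 15 min compound preincubation, measured as fluorescence increase over three 60 s reads. Values normalized to buffer, DMSO and NSC13755 control wells.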
APE1 dye cs: displaces fluorescent dye from DNA, flagging APE1 artifacts | shares compounds with APE1 inh-1 | DNA fluorescent dye displacement counterscreen, fluorescence | Potency, µM (titrated, usually from 28.5 µM), inactives show at the highest dose activity change, negative = inhibition, most hits filed as inhibitors | hit rate 7% among 480 | AID 2564;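 note: loss of thiazole orange fluorescence as the dye is displaced from duplex DNA; potency is the fitted concentration of half-maximal effect; 0% = ThO with dsDNA and no compound and -100% = ThO without dsDNA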
Endo IV inh: Endo IV (E. coli) inhibition counter-screen; Potency, µM (highest dose often 27.1 µM), for inactives: top-dose activity change, negative = inhibition, usual class: inhibitors; E. coli Endo IV, fluorogenic AP-site DNA cleavage; hit rate 4% among 560; shares compounds with APE1 inh-1;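 note: potency is the fitted concentration of half-maximal effect; plate controls were uninhibited enzyme wells for no effect and no enzyme buffer wells for full effect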
APE1 inh-2: confirmation of inhibitors of human APE1 endonuclease; AID 2572; purified APE1, fluorogenic abasic-site DNA cleavage; hit rate 44% among 750; Potency, µM (series often up to 57.1 µM), for inactives: at the top dose activity change, negative = inhibition, usual class: inhibitors; shares compounds with APE1 inh-1; note: potency is the fitted concentration of half-maximal effect; nearly all actives have a fitted effect of over 30% in size
APE1 FP: compounds that displace a DNA probe from human APE1; AID 2573; Potency, µM (series often up to 28.5 µM), inactives show at the highest dose activity, negative = inhibition, actives largely listed as inhibitors; APE1 binding to TAMRA-labelled double-stranded DNA, fluorescence polarization displacement; hit rate 7% among 480; shares compounds with APE1 inh-1; note: potency is the fitted concentration of half-maximal effect
* = called active by the depositor; i = inactive; ? = inconclusive; . = not tested or not shown; ! = not confirmed by another sample; [ ] = another dose, or the depositor's remark. Unless noted, calls come from the whole dose curve; as a rule, active = well fitted curve in the direction sought with a large enough effect; inconclusive = small, poorly fitted or top-dose-only effect, or another doubt; inactive = no such curve, though single readings can be large; an effect the other way counts as inactive or inconclusive. Unless noted, % is set by controls: 0 for no effect and ±100 for the full control effect.

SMILES | FEN1 inh | RECQ1 helicase | WRN inhibitor | PI5P4Ka inh | BLM helicase inh | APE1 inh-1 | APE1 inh-2 | others
CC(C)(C)NC(=O)C(c1ccncc1)N(C(=O)C1CSC(=O)C1)c1ccccc1 (configuration not stated) | -20% | -9% | 0% | -3 | 3% | 2% | .
S=c1[nH]nc(-c2cc(-c3ccccc3)n[nH]2)n1/N=C/c1ccc(Cl)c(Cl)c1 | ? | -3% | 35µM* | -20 | -13% | 4% | 40µM*
NN1C(=O)/C(=C\c2ccco2)SC1=S | 1% | ? | -5%[11.6 µM] | -15 | ? | 14µM* | ? | APE1 dye cs=-11%;Endo IV inh=4%;APE1 FP=1%
COc1ccc(C(CC(=O)N2CCN(c3ccccc3)CC2)c2c(OC)cc(OC)c3c(-c4ccccc4)cc(=O)oc23)cc1 (configuration not stated) | . | ? | . | . | 2% | ? | 5.6µM* | APE1 dye cs=52%;Endo IV inh=?;APE1 FP=8%
CCOC(=O)c1sc(=S)n(-c2ccccc2)c1C | -17% | -2% | -12% | -4 | -2% | 3% | .
CN(C)c1ccc(NC(=O)Cn2cc(S(=O)(=O)Cc3ccccc3Cl)c3ccccc32)cc1 | -9% | . | . | . | -10% | . | .
CCS(=O)(=O)Nc1cccc(-c2cn3c(n2)SCC3)c1 | 16% | . | -1% | -1 | -1% | 58% | .
Clc1ccc(N2N=C(c3cccs3)CC2c2ccco2)cc1 (configuration not stated) | 1% | -18% | -8% | 16 | -11% | 12% | -31%
COc1cc(/C=N/Nc2nc(Nc3ccc(C)cc3)nc(-n3nc(C)cc3C)n2)cc(OC)c1OC | -16% | -7% | -31% | . | -2% | 0% | .
CCN(CC)c1ccc(/C=C2\SC(N)=NC2=O)cc1 | 15% | . | 6% | -1 | -5% | 13% | .
O=C(CSc1nc(NS(=O)(=O)c2ccccc2)cc(=O)[nH]1)Nc1ccc(F)cc1 | ? | ? | ? | . | ? | ? | -8%
NC(=O)C1CCN(C2CC(=O)NC2=O)CC1 (configuration not stated) | 3% | -3% | 2% | -4 | -3% | ? | ? | APE1 dye cs=-5%;Endo IV inh=-1%;APE1 FP=9%
Cc1c(Br)c(O)c(Br)c2sc(=O)oc12 | ? | 22µM* | -32% | -69* | -15% | ? | -7%[24.4 µM] | APE1 dye cs=4%;Endo IV inh=16%;APE1 FP=1%
O=C(/C=C/c1ccc(O)c(O)c1)O[C@H](Cc1ccc(O)c(O)c1)C(=O)O | . | 3.5µM* | . | . | 22µM* | 0.13µM* | 0.63µM* | APE1 dye cs=-5%;Endo IV inh=100%;APE1 FP=-34%
Cc1ccc2c(C)nc(Nc3nc(CSc4nnc(C)s4)cc(=O)[nH]3)nc2c1 | ? | -4% | 14% | . | 46% | 4% | .
CCN(CC)c1ccc(C(=C2C=CC(=[N+](CC)Cc3cccc(S(=O)(=O)[O-])c3)C=C2)c2ccc(N(CC)Cc3cccc(S(=O)(=O)O)c3)cc2)cc1 | . | 4µM* | . | . | 25µM* | ? | 22µM* | APE1 dye cs=?;Endo IV inh=28µM*;APE1 FP=25µM*

Compound activity as filed in PubChem BioAssay.
